SIRT5 inh – SIRT5 desuccinylase inhibitors, primary screen, biochemical, fluorescence imaging, single point, set 5; NAD-dependent protein deacylase sirtuin-5, mitochondrial (Homo sapiens), Q9NXA8; Purified SirT5, succinyl-peptide AMC, trypsin-coupled fluorescence; inhibition, % at 15 µM; 330,000 tested, 1.1% active; in the data active means inhibition above about 15%
FGF22 binding – binders of human FGF22 protein, primary screen, FGF22 synaptogenesis inhibitor project, biophysical, thermal shift, single point | Fibroblast growth factor 22 (Homo sapiens), Q9HCT0 | recombinant FGF22 thermal shift, SYPRO orange fluorescence; percent of sucrose octasulfate shift, DMSO zero | activity (Tm shift, normalised), % at 9.99 µM | 340,000 tested, 1.5% active;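 active means mean Tm shift, scaled 0 neutral to 100 positive control, at about 1.3% or above, every replicate too, limit read from the data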
GSIS activator – GLuc luminescence reporter in INS-1E cells, primary screen for activators of glucose-dependent secretion of insulin. INS-1E GLuc reporter insulin secretion, 2-3 h. activation, % at 16.6 µM. 370,000 tested, 0.61% active. AID 743287, 2014;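 active means lowest replicate activation of at least 40%, so every replicate reaches that level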;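 further: 0% = median of neutral control wells and 100% = median of IBMX positive control wells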
Casp6 inh – human caspase-6 inhibitors, primary screen, biochemical, VEID-R110 fluorescence, single point, set 2. purified caspase-6, Z-VEID-R110 cleavage fluorescence. inhibition, % at 12.5 µM. 350,000 tested, 0.53% active. AID 686996, 2013;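 active means mean inhibition across replicates at least about 35%, with every replicate also reaching that limit, limit read from the data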;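 further: 0% = median of neutral control wells and 100% = no fluorescence left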
ERAP1 HTS inh – human ERAP1 aminopeptidase inhibitors, primary screen, biochemical, single point, plate reader. Endoplasmic reticulum aminopeptidase 1 (Homo sapiens), Q9NZ08. recombinant ERAP1, Leu-AMC fluorescence, 60 min. inhibition, % at 10.7 µM. 340,000 tested, 0.15% active. AID 652197, 2013;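 active means mean replicate inhibition of at least 30%, or all replicates individually reaching that 30% level; inactive means mean below 30% and not every replicate reaching it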;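 further: 0% = neutral control wells and 100% = L-leucinethiol positive control wells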
Target sequence (Q9NZ08 whole entry, looked up): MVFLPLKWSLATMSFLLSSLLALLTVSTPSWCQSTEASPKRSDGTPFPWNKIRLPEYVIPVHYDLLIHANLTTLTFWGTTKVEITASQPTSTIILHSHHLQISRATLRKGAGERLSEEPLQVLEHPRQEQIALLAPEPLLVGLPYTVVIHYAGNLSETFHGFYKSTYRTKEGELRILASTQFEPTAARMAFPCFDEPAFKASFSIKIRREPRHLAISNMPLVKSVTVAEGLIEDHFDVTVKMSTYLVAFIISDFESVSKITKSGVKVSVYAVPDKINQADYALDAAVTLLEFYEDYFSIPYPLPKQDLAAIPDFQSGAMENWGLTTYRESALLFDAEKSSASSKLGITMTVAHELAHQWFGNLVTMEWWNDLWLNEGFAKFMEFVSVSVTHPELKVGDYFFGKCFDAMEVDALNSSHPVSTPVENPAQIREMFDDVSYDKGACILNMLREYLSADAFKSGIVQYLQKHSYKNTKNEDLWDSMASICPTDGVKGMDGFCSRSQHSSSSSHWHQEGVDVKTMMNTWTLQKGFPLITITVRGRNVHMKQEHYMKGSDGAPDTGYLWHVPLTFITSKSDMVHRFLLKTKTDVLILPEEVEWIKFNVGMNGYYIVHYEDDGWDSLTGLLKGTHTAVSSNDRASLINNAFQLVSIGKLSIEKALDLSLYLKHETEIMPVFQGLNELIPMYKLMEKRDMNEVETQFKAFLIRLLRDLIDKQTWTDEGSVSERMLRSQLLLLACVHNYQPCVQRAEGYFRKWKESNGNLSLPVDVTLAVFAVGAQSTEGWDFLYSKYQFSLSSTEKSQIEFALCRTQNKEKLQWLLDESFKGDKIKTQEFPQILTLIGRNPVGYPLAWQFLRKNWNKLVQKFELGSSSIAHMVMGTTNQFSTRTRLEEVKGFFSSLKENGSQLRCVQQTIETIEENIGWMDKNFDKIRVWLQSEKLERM
Starred values were filed as active, the others as inactive; / = no result given. In the library only some 3.3% were active in any assay of this set; here they are far more common.

SMILES	SIRT5 inh	FGF22 binding	GSIS activator	Casp6 inh	ERAP1 HTS inh
CC[C@H]1CC=CC[C@@H](C)Oc2ccccc2C(=O)N(C)[C@H](C)C(=O)N1 (mixture of isomers)	/	/	11	/	/
c1ccc(-c2cncnc2)cc1	25*	0	-2	-1	-3
Cc1cc(C(=O)O)ccc1-n1c(C)cc(C=C2C(=O)c3ccccc3C2=O)c1C	9	/	24	21	7
O=C(C[C@@H]1CC[C@H]2[C@@H](COC[C@@H](O)CN2Cc2ccncc2)O1)NCC1CC1	1	-1	2	-1	-2
CCC(=O)N(C)C[C@H]1Oc2ncc(C#Cc3ccncc3)cc2C(=O)N([C@@H](C)CO)C[C@H]1C	0	0	5	-2	0
CS/C(=C\[N+](=O)[O-])Nc1ccc(OC(F)(F)F)cc1	-3	0	-9	-1	5
COc1ccc(C2=Nn3c(nnc3-c3ccccc3F)SC2)cc1OCC1CC1	4	-1	79*	1	-3
Cc1ccc(N2CCN(C(=S)Nc3ccccc3)CC2)cc1	-6	43*	-8	-4	1
Cc1ccc(S(=O)(=O)Nc2ccc3c(c2)C(=O)N([C@@H](C)CO)C[C@@H](C)[C@@H](CN(C)S(=O)(=O)c2ccc(Cl)cc2)OCCCC[C@H](C)O3)cc1	/	/	13	/	/
COc1ccccc1C/C(N)=N/OC(=O)c1cccs1	-2	0	2	-3	-2
Cc1cc(OCc2nnc(SC(C)C(=O)O)n2Cc2ccccc2)ccc1Cl (stereo unspecified)	24*	0	0	/	-10
Cc1noc(C)c1S(=O)(=O)N(C)C[C@H]1Oc2c(NS(=O)(=O)c3ccccc3)cccc2C(=O)N([C@@H](C)CO)C[C@H]1C	-2	0	29	1	-1
O=C1CNC(=O)/C(=C/c2cccs2)N1	0	43*	5	0	0
CCOc1ccc(CCNC(=O)Cn2ccc3ccccc3c2=O)cc1OCC	-6	0	50*	0	1
CCC(=O)N1C[C@@H](C)[C@@H](OC)CN(C)C(=O)c2cc(NC(=O)c3ccc(F)cc3)ccc2OC[C@@H]1C	10	0	-1	2	2
COc1ccc(CN(C)C[C@H]2Oc3ccc(NS(=O)(=O)c4ccccc4)cc3CC(=O)N([C@@H](C)CO)C[C@@H]2C)cc1	17*	0	4	/	-7
CCC(C)N(C(=O)COC(=O)COc1c(C)cc(C)cc1C)C1CCS(=O)(=O)C1 (stereo unspecified)	-1	0	26	-1	3
Cc1cccc(-n2nc(CC#N)c(C#N)c2N)c1	-5	44*	21	5	-1
COc1ccc(C(=O)NC(=S)Nc2ccc(CN3CCOCC3)cc2)cc1Br	16*	0	28	0	-3
Cc1ccc(S(=O)(=O)c2ccc([N+](=O)[O-])o2)cc1	-10	0	99*	12	4
CCN1CCN(CCCNC(=O)CCc2nc(-c3ccc(OC)cc3)no2)CC1	0	43*	-8	-5	-3
Cc1ccc(-n2nc3ccc(NC(=O)C(C)C)cc3n2)cc1	-1	43	0	-2	-1
COc1ccccc1NC(=O)COC(=O)c1ccc(S(=O)(=O)N2CCCCCC2)cc1	/	43*	/	2	1
O=C(Nc1cccc(Cl)c1)Nc1nc(-c2ccc(Cl)cc2)cs1	/	/	128*	/	/
C[C@H]1CN([C@@H](C)CO)S(=O)(=O)c2ccc(C3=CCCC3)cc2O[C@@H]1CN(C)C(=O)Nc1ccc2c(c1)OCO2	7	-1	-8	-3	-8
SMILES	SIRT5 inh	FGF22 binding	GSIS activator	Casp6 inh	ERAP1 HTS inh
CCNC(=O)[C@H]1[C@H](CO)[C@H]2Cn3c(ccc(C4=CCCCC4)c3=O)[C@@H]1N2CC	-20	/	4	4	0
O=C(Nc1nnc(-c2ccc(F)cc2)s1)C1CCN(S(=O)(=O)c2ccc(Cl)cc2)CC1	/	/	60*	/	/
O=C(Nc1cc(F)ccc1F)N[C@@H]1CC[C@H](CCn2cc(C3CC3)nn2)O[C@H]1CO	1	0	-13	-1	0
COc1ccc(CC(=O)OCC(=O)N2CCc3ccccc32)cc1OC	-2	0	121*	3	7
C[C@H]1CN([C@@H](C)CO)S(=O)(=O)c2ccc(C3=CCCC3)cc2O[C@@H]1CN(C)C(=O)C1CCOCC1	-4	0	-3	-3	-3
C[C@@H]1CN([C@H](C)CO)S(=O)(=O)c2ccc(C3=CCCCC3)cc2O[C@@H]1CN(C)C(=O)Cc1cccnc1	15*	0	-4	-2	-2
O=C(N/N=C/c1ccc([N+](=O)[O-])cc1)c1ccc(COc2ccccc2-c2ccccc2)cc1	-1	44*	-8	-3	2
CCC(=O)N1[C@@H]2CN(C(=O)Nc3cccc(Cl)c3)c3ccccc3[C@@H]2[C@@H]1CO	2	0	-4	-10	2
O=C(/C=C/c1ccccc1Cl)Nc1ccccc1	6	1.5*	/	-2	-3
C[C@@H]1CN([C@@H](C)CO)C(=O)c2cc(NC(=O)CCC(F)(F)F)ccc2O[C@@H]1CN(C)S(=O)(=O)c1ccc(F)cc1	14	0	-8	1	1
OC[C@@H]1[C@@H](c2ccc(-c3ccccc3)cc2)[C@@H]2CN(Cc3ccccn3)CCCCN12	-3	0	-6	1	0
O=C(Cc1c[nH]c2ccccc12)NCc1ccco1	-3	43*	-9	2	6
O=C(CCCCCCCCC(=O)N/N=C/c1ccco1)N/N=C/c1ccco1	-1	43*	-5	0	-3
COc1ccccc1C(c1nnnn1C(C)(C)C)N1CCN(Cc2ccncc2)CC1 (stereo unspecified)	/	/	18	/	/
O=C(Nc1ccccc1)C1C(c2ccccc2)C1(Cl)Cl (stereo unspecified)	-1	0	-11	0	-1
COc1ccccc1-c1ccc2n(c1=O)C[C@H]1[C@H](CO)[C@@H](C(=O)NC3CCC3)N(C(=O)NC(C)C)[C@@H]21	-15	0	-3	4	2
CCCN(C)C[C@H]1Oc2cc(C#CCC3CCCC3)ccc2S(=O)(=O)N([C@H](C)CO)C[C@@H]1C	19*	0	/	-3	-1
OC(CNCCc1ccc(C(F)(F)F)cc1)COc1cccc2ccccc12 (stereo unspecified)	/	/	506*	/	/
CC(C)C#Cc1cnc2c(c1)C(=O)N([C@@H](C)CO)C[C@H](C)[C@H](CN(C)C(=O)c1ccccc1)O2	17*	0	/	0	-1
C[C@@H]1CN([C@@H](C)CO)C(=O)CCCn2cc(nn2)CO[C@@H]1CN(C)Cc1ccc(C(=O)O)cc1	-7	0	1	2	3

Screens: PubChem, Broad Institute
